Laboratory results from ChEMBL document CHEMBL4513216, “Probing the Open Global Health Chemical Diversity Library for Multistage-Active Starting Points for Next-Generation Antimalarials” (ACS Infect Dis, 2020).
In all, about 69,000 compounds went through this assay and about 8,600 (12%) showed an effect of 50% or more. Only a selection was taken, and strong results are over-represented in it overall.

system: Plasmodium berghei; test: Screen against P. berghei liver stage (PbLuc), transformed with Luciferase, at 10uM; format: functional, HepG2; details: tested at 10 uM

| SMILES | INHIBITION [%] |
| --- | --- |
| Cc1cccc(CN2CCc3onc(CO)c3C2)n1 | 28.5 |
| O=C(CCCn1cnnn1)N1CCC(c2ccncc2)CC1 | 31.4 |
| CCn1cnnc1CNC(=O)N1CCCCCC1 | -8.11 |
| CS(=O)(=O)N1CCCC(c2nc(-c3ccccc3)c[nH]2)C1 (stereo not given) | 50.4 |
| CC(=O)NCC(=O)N1CCc2nc(-c3ccccc3)nc(C)c2CC1 | 37.9 |
| CC(C(=O)N1CCC(Nc2cccnn2)CC1)n1cccn1 (stereo not given) | 45.7 |
| Cc1ncc2c(c1CNC(=O)C1(C)CCCO1)CCNC2 (stereo not given) | 56.3 |
| CCc1ccccc1OCC(=O)N1CCOCC1c1ncon1 (stereo not given) | 60.5 |
| Cc1cnc(NC(C)Cc2cnccn2)nc1N(C)C (stereo not given) | 0.705 |
| CN(Cc1ccncc1)C(=O)NC1CCCN(c2ncccn2)C1 (stereo not given) | 36.1 |
| CC(=O)NCC1CCN(C(=O)CCOc2ccc(C(C)C)cc2)CC1 | -39.35 |
| Cn1cnc2cc(C(=O)NS(=O)(=O)c3ccccc3Cl)ccc21 | -32.1 |
| Cc1cc(C)n(CC2CCCN2CCc2ccccn2)n1 (stereo not given) | 44.4 |
| O=C1NCCN1C1CCN(Cc2coc(-c3ccc(F)cc3)n2)CC1 | 52.5 |
| COc1ccc(S(=O)(=O)N2CCOC(Cn3ccnc3)C2)cc1 (stereo not given) | 8.12 |
| CCCOC(C)Cn1ccc2[nH]c(=O)c(C#N)cc2c1=O (stereo not given) | 71.8 |
| CC(=O)N1CC(=O)N(c2cnn(C)c2)CC12CCN(CC1CC1)C2 (stereo not given) | 30.1 |
| CN(Cc1cccc(F)c1)C(=O)CN1CCCC1CCc1ccccc1 (stereo not given) | 5.14 |
| CC/C=C(\C)CN1CCC(CNC(=O)c2ccnc(N)c2)C1 (stereo not given) | -5.8 |
| O=C(c1ccccn1)N1C[C@H]2CC[C@@H](C1)N(C(=O)Cc1cccs1)C2 | 4.13 |
| Cc1ccoc1C(=O)N1C[C@H]2CCC[C@@]2(COCc2ccncc2)C1 | 41.8 |
| COc1cc(N2CCC3(CCCN3Cc3cnn(C)c3)CC2)ncn1 | 13.7 |
| COc1cccc(-c2cnc(CNC(C)(C)c3nc(C)cs3)o2)c1 | -16 |
| Cc1cc(C)n2nc(C(=O)N3CCCC4(CNC(=O)O4)C3)cc2n1 (stereo not given) | 27.4 |

| SMILES | INHIBITION [%] |
| --- | --- |
| COc1ccc(CNc2cccnc2-n2cccn2)c(OC)c1OC | 41.5 |
| Cc1ccc2nc(C(=O)N3C[C@@H](C(=O)O)[C@H](c4ccccc4)C3)cn2c1 | -46 |
| N#Cc1ncn(CCC(=O)Nc2cccc(Cl)c2)n1 | 39.5 |
| CNC(=O)CC1CC2(CCN(Cc3nccs3)CC2)c2ccccc21 (stereo not given) | -0.113 |
| CCOC(=O)N1CCN(C(=O)CCn2cccc2)CC1 | 35 |
| CSc1ccc(CN(CCO)C(=O)CCNC(C)=O)cc1 | 18.4 |
| Cn1ccc2ccnc(CC3CN(C(=O)c4cscn4)C3)c21 | 3.91 |
| Cc1nc(-n2cnnc2)ccc1-c1cccc2c1CCNC2 | 61.1 |
| COCCC1COC2(CCN(C(=O)c3ccncc3)CC2)C1 (stereo not given) | 74.2 |
| Cc1cc(C)n(-c2ccc(N3CCCSCC3)nc2)n1 | 25.8 |
| CC(CC(=O)N1CCCS1(=O)=O)c1ccccc1C(F)(F)F (stereo not given) | 50.1 |
| O=C(CCC1CCN(C2CCSCC2)CC1)NCC1CCCO1 (stereo not given) | 42.1 |
| CC(CNC(=O)c1cccc(-n2cccn2)c1)Cn1ccnc1 (stereo not given) | -13.6 |
| Cc1ccc(CN(CCN(C)C)Cc2nc3ccccc3[nH]2)s1 | 36.5 |
| Cc1ccc(CN2CCn3cc(CN(C)Cc4ccco4)nc3C2)o1 | -3.16 |
| CNC(=O)CN1CC[C@H]2CN(C(=O)c3ccoc3)C[C@H]2C1 | 15.4 |
| CCC(NC(=O)c1cc(CC(C)C)nn1C)c1cc(C)ccn1 (stereo not given) | -1.15 |
| Cc1noc(C)c1-c1ccnc(C2CCNCC2)c1 | 67.7 |
| CCN(CCn1cccn1)C(=O)CN1C(=O)OC[C@@H]1c1ccccc1 | 9.63 |
| O=c1[nH]c2nc(NCC3CCCO3)ncc2c(=O)n1-c1cccc(F)c1 (stereo not given) | -26.2 |
| CSCCC(Nc1nc(C)cc(C)n1)C(=O)NCC1CCOCC1 (stereo not given) | 25.2 |
| CCc1noc(C)c1C(=O)N1CCCC(n2nc(C)nc2C)C1 (stereo not given) | -19.85 |
| CN(CCCc1cc(-c2ccc(F)cc2)n(C)n1)CC(N)=O | -65.6 |
| O=C1CCN(C(=O)NCCCc2ccc(Cl)cc2Cl)CCN1 | -12.1 |

| SMILES | INHIBITION [%] |
| --- | --- |
| COc1cccc(Cn2c(=O)n(C)c(=O)c3sccc32)c1 | 50.5 |
| CC(=O)N1C[C@H](NC(=O)c2ccnc(N)c2)[C@@H](C(C)C)C1 | 19.1 |
| CC1COCCN1C(=O)Cc1cc(Cl)c2c(c1)OCCO2 (stereo not given) | 26.8 |
| Cc1csc(CN2C[C@@H]3CN(S(C)(=O)=O)CCO[C@@H]3C2)n1 | 33.1 |
| Cc1cc(CNc2ccc(-c3nc(C4CC4)no3)cn2)no1 | -28.3 |
| Cc1sc(-n2cnnn2)c(C(=O)NC(C)C)c1C | 21.2 |
| O=C(NCc1nnc2ccccn12)N1CCOC(c2cccs2)C1 (stereo not given) | 63.5 |
| Cc1ccc(S(=O)(=O)N2CCC(c3n[nH]cc3C)C2)cc1 (stereo not given) | 32.8 |
| CC(C)(C)c1cc(NC(=O)CN2CCCC2Cn2cncn2)on1 (stereo not given) | 9.41 |
| CSc1ccc(CNC(c2ccc(F)cc2)c2nccn2C)cc1 (stereo not given) | -1.6 |
| CC(CO)NC(=O)c1ccc(NCc2cc(C#N)ccc2F)cc1 (stereo not given) | 26.8 |
| Cc1csc(C2(NC(=O)CCc3ccncc3)CCCC2)n1 | 20 |
| Cc1nnn2c1COC(CNCc1ccccn1)C2 (stereo not given) | 39.3 |
| COCC1CC2(CCNCC2)CN1Cc1csc(C)n1 (stereo not given) | -15.3 |
| CCNC(=O)[C@@H]1C[C@H](N)CN1Cc1ccc(-c2cc[nH]n2)o1 | 61.9 |
| O=C(c1cnccn1)N1C[C@H]2CC[C@@H](C1)N(S(=O)(=O)c1cccnc1)C2 | -6.34 |
| COc1cc(CNC(=O)c2cc(S(C)(=O)=O)ccc2C)ccn1 | 1.51 |
| CC(NC(=O)C1CC1)c1cc(O)nc(-c2cccnc2)n1 (stereo not given) | 10.3035 |
| Cc1noc([C@@H]2C[C@H]3OCC[C@H]3N(Cc3sccc3C)C2)n1 | 54.4 |
| O=C(c1cccnc1)N1CCC2(CNS(=O)(=O)c3cnccc3O2)C1 (stereo not given) | 37.5 |
| Cc1nc(N2CCN(C)CC2)ncc1C(=O)N1CCCCC1 | 36.6 |
| CC(C)c1noc(C(C)N2CCN(Cc3cccnc3)CC2)n1 (stereo not given) | 15.5 |
